Assay results taken from PubChem BioAssay (Tox21).
A number with no mark means an inactive call. Records with an inconclusive call do not appear. A call without a number means that no potency is given here. The source made the active and inactive calls. Calls follow the shape of the dose curve; as a rule, active = well fitted curve in the direction sought with a large enough effect in the repeat runs; inconclusive = weak or mixed curves; inactive = no such curve, though single readings can be large; an effect the other way counts as inactive or inconclusive.

Key:
[1] = Caspase-3/7 induction in HepG2 cells by small molecules, qHTS assay (AID 1346978); also: nearly all actives have a fitted effect of over 15% in size
Method in brief: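 Wild-type HepG2 cells, 2,000/well, settled 5 hr at 37 C and 5% CO2, then compound-treated for 17 hr; caspase-3/7 activity read by luminescent Caspase-Glo 3/7 after 30 min at room temperature.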

[2] = Caspase-3/7 induction in CHO-K1 cells by small molecules, qHTS cell viability counter screen (AID 1346979); also: nearly all actives have a fitted effect of over 35% in size
Method in brief: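 Cytotoxicity counter screen: CellTiter-Fluor added to compound-treated wild-type CHO-K1 cells at 16 h (37C, 5% CO2), fluorescence measured 1 h later; same wells as caspase-3/7 measurement.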

[3] = Caspase-3/7 induction in CHO-K1 cells by small molecules, qHTS assay (AID 1346980); also: nearly all actives have a fitted effect of over 15% in size
Method in brief: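 Wild-type CHO-K1 cells exposed to compounds for 17hr at 37 C, 5% CO2. Caspase-3/7 activity then measured by Caspase-Glo 3/7 luminescence after 30min at room temperature.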

[4] = Caspase-3/7 induction in HepG2 cells by small molecules, qHTS cell viability counter screen (AID 1346981); also: series mostly up to about 92 µM; nearly all actives have a fitted effect of over 30% in size
Method in brief: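 Treatment of HepG2 cells with DMSO-delivered compounds ran 16 hr at 37 C following a 5-hr pre-incubation of 2,000 cells/well. CellTiter-Fluor fluorescence, read after 1 hr, served as the viability measure in a qHTS format.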

[5] = target: Nuclear receptor subfamily 1 group I member 2 (Homo sapiens) (UniProt O75469); assay: Human pregnane X receptor (PXR) small molecule agonists, qHTS assay (AID 1346982); also: nearly all actives have a fitted effect of over 35% in size; also: potency is read from the fitted curve at half-maximal effect
Method in brief: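 Stable HepG2 line reporting PXR-mediated CYP3A4 expression via luciferase. Treatment: 24 hr with compounds in DMSO at 37 C. Detection: ONE-Glo luminescence.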

[6] = target: Cytochrome P450 2D6 (Homo sapiens) (UniProt P10635); assay: Cytochrome P450 Family 2 Subfamily D Member 6 (CYP2D6) small molecule antagonists: luciferase reporter qHTS assay (AID 1671196); also: nearly all actives have a fitted effect of over 50% in size; also: potency is read from the fitted curve at half-maximal effect
Method in brief: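 Chemicals tested for interference with CYP2D6 activity; proluciferin substrate, NADPH regeneration, 1 h at room temperature, luminescent detection.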

[7] = target: Cytochrome P450 2C19 (Homo sapiens) (UniProt P33261); assay: Cytochrome P450 Family 2 Subfamily C Member 19 (CYP2C19) small molecule antagonists: luciferase reporter qHTS assay (AID 1671197); also: nearly all actives have a fitted effect of over 65% in size; also: potency is read from the fitted curve at half-maximal effect
Method in brief: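 First, compounds are pinned into enzyme-substrate mix and held 10 min at room temperature. Second, NADPH regeneration solution is added and plates incubate 1 h at 37C. Third, detection reagent is added and luminescence read after 20 min.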

[8] = target: Cytochrome P450 2C9 (Homo sapiens) (UniProt P11712); assay: Cytochrome P450 Family 2 Subfamily C Member 9 (CYP2C9) small molecule antagonists: luciferase reporter qHTS assay (AID 1671198); also: nearly all actives have a fitted effect of over 50% in size; also: potency is read from the fitted curve at half-maximal effect
Method in brief: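 P450-Glo proluciferin substrate with CYP2C9 enzyme; 10 min RT preincubation, then NADPH regeneration 1 h at 37C; luciferin detection reagent 20 min RT, luminescence in relative luminescence units.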

[9] = target: Cytochrome P450 1A2 (Homo sapiens) (UniProt P05177); assay: Cytochrome P450 Family 1 Subfamily A Member 2 (CYP1A2) small molecule antagonists: luciferase reporter qHTS assay (AID 1671199); also: nearly all actives have a fitted effect of over 50% in size; also: potency is read from the fitted curve at half-maximal effect
Method in brief: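 Read-out is luminescence from luciferin detection reagent (20 min) proportional to CYP1A2 activity; compounds in DMSO preincubated 10 min with enzyme and proluciferin substrate, then NADPH regeneration solution, 1 h, room temperature.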

[10] = target: Voltage-gated inwardly rectifying potassium channel KCNH2 (Homo sapiens) (UniProt Q12809); assay: Human Ether-a-go-go-Related Gene (hERG) channel small molecule antagonists: fluorescence cell-based qHTS assay (AID 1671200); also: nearly all actives have a fitted effect of over 50% in size; also: potency is read from the fitted curve at half-maximal effect
Method in brief: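 Thallium flux as potassium surrogate: FluxOR II dye loaded 1 h at room temperature into hERG-expressing U2OS cells, then stimulus buffer added after 10 min. Kinetic 480 nm excitation/540 nm emission read, 2 min.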

[11] = target: Cytochrome P450 3A4 (Homo sapiens) (UniProt P08684); assay: Cytochrome P450 Family 3 Subfamily A Member 4 (CYP3A4) small molecule antagonists: luciferase reporter qHTS assay (AID 1671201); also: nearly all actives have a fitted effect of over 50% in size; also: potency is read from the fitted curve at half-maximal effect
Method in brief: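 Recombinant human CYP3A4 converts a proluciferin substrate to luciferin over 1 h at room temperature after NADPH regeneration solution is added (compound preincubated 10 min); detection reagent stops reaction, luminescence read 20 min later as relative units.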

[12] = Human pregnane X receptor (PXR) small molecule agonists, qHTS cell viability counter screen (AID 1346977); also: nearly all actives have a fitted effect of over 50% in size
Method in brief: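 Same-well viability read: CellTiter-Fluor added after 23 hr compound exposure, fluorescence measured 1 hr later. Cells were PXR-Luc HepG2 seeded at 2,000/well in 5% charcoal-stripped FBS medium, rested 5 hr before dosing at 37 C.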

[13] = target: Nuclear receptor subfamily 1 group I member 2 (Rattus norvegicus) (UniProt Q9R1A7); assay: Rat pregnane X receptor (rPXR) activation by small molecules, qHTS assay (AID 1346983); conditions: rPXR luciferase reporter cells, One-Glo luminescence, 24 h; max activation: hits give high values; also: nearly all actives have a fitted effect of over 20% in size
Method in brief: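 Cell-based rPXR activation assay: rPXR cells, 2,000 per well, rested 5hr at 37 C, then exposed to compounds in DMSO for 24 hr at 37 C. Luciferase activity read by One-Glo luminescence after 30 min at room temperature.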

[14] = target: Nuclear receptor subfamily 1 group I member 2 (Homo sapiens) (UniProt O75469); assay: CYP3A4 induction through human pregnane X receptor (PXR) by small molecules, qHTS assay (AID 1346984); also: nearly all actives have a fitted effect of over 40% in size
Method in brief: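 After 24 h at 37C with compound, DPX-2 cells (HepG2, co-transfected PXR response element and CYP3A4 promoter-luciferase) got 3uM final P450-Glo Luciferin-IPA for 3 h; One-Glo luminescence followed.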

[15] = target: Nuclear receptor subfamily 1 group I member 2 (Homo sapiens) (UniProt O75469); assay: Human pregnane X receptor (PXR) activation by small molecules, qHTS assay (AID 1346985); also: nearly all actives have a fitted effect of over 40% in size
Method in brief: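 DPX-2 cells (HepG2 co-transfected with a PXR response element and a CYP3A4-promoter luciferase construct) were seeded at 2,000 per well, rested 5 hr at 37C, then exposed to DMSO-dissolved compounds for 24 hr. Activation was read as luciferase luminescence.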

Cytochrome P450 2D6 (Homo sapiens), sequence (P10635 whole entry, looked up): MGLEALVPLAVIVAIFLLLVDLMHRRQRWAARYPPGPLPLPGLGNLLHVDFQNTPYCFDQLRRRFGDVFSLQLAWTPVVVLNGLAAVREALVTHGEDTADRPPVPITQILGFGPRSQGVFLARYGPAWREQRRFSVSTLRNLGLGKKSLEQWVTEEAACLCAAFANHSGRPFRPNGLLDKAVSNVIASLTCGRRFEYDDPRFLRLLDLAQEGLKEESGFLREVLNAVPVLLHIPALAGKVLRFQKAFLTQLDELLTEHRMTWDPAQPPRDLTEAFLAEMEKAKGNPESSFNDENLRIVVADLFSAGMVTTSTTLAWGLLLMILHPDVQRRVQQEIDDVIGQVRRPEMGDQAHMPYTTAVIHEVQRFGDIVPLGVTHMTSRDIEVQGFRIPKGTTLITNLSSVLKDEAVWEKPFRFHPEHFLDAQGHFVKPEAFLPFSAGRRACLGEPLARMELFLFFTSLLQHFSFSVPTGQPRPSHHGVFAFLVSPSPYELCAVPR
Cytochrome P450 2C9 (Homo sapiens), sequence (P11712 whole entry, looked up): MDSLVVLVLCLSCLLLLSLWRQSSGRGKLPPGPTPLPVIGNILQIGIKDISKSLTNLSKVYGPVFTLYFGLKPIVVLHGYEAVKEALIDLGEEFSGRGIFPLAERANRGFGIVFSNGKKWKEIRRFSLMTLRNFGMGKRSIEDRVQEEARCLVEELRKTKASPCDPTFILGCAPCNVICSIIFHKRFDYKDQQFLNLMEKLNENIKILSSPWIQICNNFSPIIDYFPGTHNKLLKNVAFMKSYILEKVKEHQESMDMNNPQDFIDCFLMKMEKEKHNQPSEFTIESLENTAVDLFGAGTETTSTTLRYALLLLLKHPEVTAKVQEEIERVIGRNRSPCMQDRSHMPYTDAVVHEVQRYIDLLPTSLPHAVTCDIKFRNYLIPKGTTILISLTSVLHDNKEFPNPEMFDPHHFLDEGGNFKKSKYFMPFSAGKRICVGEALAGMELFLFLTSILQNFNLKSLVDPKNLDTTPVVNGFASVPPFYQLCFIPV
Cytochrome P450 1A2 (Homo sapiens), sequence (P05177 whole entry, looked up): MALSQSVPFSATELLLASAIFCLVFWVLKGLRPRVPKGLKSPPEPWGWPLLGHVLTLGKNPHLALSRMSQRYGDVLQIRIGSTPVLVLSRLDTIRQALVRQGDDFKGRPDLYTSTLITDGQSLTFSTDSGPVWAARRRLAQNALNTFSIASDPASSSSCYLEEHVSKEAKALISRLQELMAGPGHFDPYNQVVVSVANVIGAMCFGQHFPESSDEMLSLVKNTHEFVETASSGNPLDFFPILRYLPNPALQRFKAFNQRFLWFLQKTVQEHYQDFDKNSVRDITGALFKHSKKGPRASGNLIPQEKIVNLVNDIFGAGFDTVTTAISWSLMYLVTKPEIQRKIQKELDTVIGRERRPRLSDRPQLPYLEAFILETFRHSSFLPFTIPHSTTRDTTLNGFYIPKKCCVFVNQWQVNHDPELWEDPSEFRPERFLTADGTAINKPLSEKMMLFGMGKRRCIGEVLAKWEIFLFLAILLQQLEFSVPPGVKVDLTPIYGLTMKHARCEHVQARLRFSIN
Cytochrome P450 2C19 (Homo sapiens), sequence (P33261 whole entry, looked up): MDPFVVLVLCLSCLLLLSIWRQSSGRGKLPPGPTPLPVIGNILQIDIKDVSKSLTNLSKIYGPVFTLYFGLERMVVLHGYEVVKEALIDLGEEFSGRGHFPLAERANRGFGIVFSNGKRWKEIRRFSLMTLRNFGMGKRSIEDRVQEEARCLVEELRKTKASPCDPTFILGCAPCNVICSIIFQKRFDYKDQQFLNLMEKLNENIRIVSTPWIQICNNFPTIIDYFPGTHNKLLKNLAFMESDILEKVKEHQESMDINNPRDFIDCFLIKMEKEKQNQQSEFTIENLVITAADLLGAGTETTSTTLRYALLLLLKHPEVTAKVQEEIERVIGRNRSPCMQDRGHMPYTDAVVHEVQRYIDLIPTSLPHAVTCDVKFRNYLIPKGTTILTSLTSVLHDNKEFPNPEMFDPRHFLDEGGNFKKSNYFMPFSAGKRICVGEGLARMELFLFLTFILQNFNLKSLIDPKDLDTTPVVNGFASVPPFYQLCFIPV
Voltage-gated inwardly rectifying potassium channel KCNH2 (Homo sapiens), sequence (Q12809 whole entry, looked up): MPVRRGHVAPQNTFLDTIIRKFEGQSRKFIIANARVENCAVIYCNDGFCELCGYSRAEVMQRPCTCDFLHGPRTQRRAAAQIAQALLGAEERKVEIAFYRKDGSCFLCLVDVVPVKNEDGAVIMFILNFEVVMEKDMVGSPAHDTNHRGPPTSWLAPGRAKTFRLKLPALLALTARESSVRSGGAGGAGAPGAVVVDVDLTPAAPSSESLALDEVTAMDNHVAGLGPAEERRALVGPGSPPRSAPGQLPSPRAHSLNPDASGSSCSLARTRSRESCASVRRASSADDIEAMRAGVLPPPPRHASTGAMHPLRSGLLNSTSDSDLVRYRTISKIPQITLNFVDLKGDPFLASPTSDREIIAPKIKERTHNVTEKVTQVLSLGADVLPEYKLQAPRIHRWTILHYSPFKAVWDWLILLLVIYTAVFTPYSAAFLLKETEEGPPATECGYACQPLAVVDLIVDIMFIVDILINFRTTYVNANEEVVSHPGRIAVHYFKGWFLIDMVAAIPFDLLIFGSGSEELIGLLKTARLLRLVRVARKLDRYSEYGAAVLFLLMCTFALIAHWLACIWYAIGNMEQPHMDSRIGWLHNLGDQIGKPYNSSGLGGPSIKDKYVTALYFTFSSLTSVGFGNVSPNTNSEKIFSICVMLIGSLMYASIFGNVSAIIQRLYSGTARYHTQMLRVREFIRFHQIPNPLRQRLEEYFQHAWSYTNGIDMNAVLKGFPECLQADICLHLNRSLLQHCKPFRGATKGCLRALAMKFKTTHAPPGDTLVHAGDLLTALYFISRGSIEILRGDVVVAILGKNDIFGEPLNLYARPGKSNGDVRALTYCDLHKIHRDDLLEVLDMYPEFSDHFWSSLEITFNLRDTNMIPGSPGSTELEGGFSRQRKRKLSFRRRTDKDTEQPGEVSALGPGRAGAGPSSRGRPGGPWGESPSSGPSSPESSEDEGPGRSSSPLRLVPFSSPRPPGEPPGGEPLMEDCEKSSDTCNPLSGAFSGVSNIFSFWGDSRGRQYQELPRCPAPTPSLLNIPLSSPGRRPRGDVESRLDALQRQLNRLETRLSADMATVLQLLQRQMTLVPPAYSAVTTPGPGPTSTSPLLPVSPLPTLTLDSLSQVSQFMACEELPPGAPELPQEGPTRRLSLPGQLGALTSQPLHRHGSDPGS
Cytochrome P450 3A4 (Homo sapiens), sequence (P08684 whole entry, looked up): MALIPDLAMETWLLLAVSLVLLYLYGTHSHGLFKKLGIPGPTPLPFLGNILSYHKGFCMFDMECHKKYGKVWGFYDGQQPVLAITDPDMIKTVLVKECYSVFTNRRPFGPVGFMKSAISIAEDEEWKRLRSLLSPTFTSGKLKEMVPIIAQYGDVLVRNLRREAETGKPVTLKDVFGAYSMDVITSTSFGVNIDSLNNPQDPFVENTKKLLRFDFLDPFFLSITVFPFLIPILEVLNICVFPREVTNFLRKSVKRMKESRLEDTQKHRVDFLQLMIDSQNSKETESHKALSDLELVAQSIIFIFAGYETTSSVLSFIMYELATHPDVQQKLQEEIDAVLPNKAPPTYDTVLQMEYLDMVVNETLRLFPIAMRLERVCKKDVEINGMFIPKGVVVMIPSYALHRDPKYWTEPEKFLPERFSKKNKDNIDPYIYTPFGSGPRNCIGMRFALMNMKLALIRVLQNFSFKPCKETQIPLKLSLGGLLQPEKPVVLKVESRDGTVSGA
Nuclear receptor subfamily 1 group I member 2 (Rattus norvegicus), sequence (Q9R1A7 whole entry, looked up): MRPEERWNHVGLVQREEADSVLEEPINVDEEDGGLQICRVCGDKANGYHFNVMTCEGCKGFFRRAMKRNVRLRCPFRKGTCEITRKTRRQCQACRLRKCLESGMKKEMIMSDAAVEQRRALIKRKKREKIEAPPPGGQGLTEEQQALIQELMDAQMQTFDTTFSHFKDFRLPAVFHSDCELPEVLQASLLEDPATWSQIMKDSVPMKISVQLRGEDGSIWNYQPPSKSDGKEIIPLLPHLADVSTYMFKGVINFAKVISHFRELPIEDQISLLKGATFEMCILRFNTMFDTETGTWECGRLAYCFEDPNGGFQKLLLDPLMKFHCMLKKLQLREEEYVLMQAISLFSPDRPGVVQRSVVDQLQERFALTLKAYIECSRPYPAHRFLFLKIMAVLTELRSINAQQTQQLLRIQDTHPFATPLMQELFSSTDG
Nuclear receptor subfamily 1 group I member 2 (Homo sapiens), sequence (O75469 whole entry, looked up): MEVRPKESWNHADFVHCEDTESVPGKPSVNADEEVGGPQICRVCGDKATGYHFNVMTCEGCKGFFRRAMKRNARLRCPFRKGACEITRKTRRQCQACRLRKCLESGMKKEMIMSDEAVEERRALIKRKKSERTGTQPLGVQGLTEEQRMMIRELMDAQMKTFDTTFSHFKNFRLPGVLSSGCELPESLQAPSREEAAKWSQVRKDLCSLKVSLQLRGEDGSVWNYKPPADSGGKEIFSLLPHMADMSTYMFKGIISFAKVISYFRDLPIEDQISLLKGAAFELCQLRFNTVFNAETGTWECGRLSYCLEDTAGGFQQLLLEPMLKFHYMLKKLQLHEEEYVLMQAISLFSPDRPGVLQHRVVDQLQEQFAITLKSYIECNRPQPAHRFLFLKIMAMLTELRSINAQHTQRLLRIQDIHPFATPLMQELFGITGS

Row | Compound | Potency [1] | Potency [2] | outcome [3] | Potency [4] | Potency [5] | Potency [6] | Potency [7] | Potency [8] | Potency [9] | Potency [10] | Potency [11] | Potency [12] | max activation [13] [%] | Potency [14] | Potency [15]
1 | O=C(CCS)OCC(COC(=O)CCS)(COC(=O)CCS)COC(=O)CCS | inactive | inactive | inactive | inactive | inactive | inactive | 15.9 µM (active) | 15.9 µM (active) | inactive | 38.9 µM (active) | 5.64 µM (active) |  |  |  | 
2 | COc1cc(C(C)=O)ccc1OCCCN1CCC(c2noc3cc(F)ccc23)CC1 | inactive |  | inactive |  |  | 11 µM (active) | inactive |  | inactive | 1.07 µM (active) |  | inactive |  |  | 
3 | COc1ccc(-c2cc(C(F)F)nn2-c2ccc(S(N)(=O)=O)cc2)cc1F | inactive | inactive | inactive | inactive | 15 µM (active) | 8.71 µM (active) |  | 8.71 µM (active) | inactive |  |  |  | -1.2 | inactive | inactive
4 | O=C(O)CCS | inactive | inactive | inactive | inactive | inactive | inactive | inactive | inactive | inactive | inactive | inactive |  |  |  | 
5 | O=P(O)(O)Oc1ccccc1 | inactive |  | inactive | inactive | inactive |  | inactive | inactive | inactive | inactive |  | inactive |  |  | 
6 | Nc1ccc(F)cc1 | inactive | inactive | inactive | inactive | inactive | inactive | inactive | inactive | inactive | inactive | inactive |  |  |  | 
7 | CC(=O)OCCC(C)CC(C)(C)C (stereo not drawn) | inactive |  | inactive | inactive | inactive | 71 µM (active) | inactive | inactive | inactive | inactive | inactive | inactive |  |  | 
8 | C=C(C)C(=O)OCCC(F)(F)C(F)(F)C(F)(F)C(F)(F)C(F)(F)C(F)(F)F | inactive |  | inactive | inactive | inactive | inactive | inactive | inactive | inactive | inactive | inactive | inactive |  |  | 
9 | CCCCC[C@H](O)/C=C/[C@H]1[C@H](O)CC(=O)[C@@H]1C/C=C\CCCC(=O)O | inactive | inactive | inactive | inactive | inactive | inactive |  | inactive | inactive | inactive |  |  | -0.864 | inactive | inactive
10 | CCN(CC)CCOC(=O)C(c1ccccc1)c1ccccc1 | inactive | inactive | inactive | inactive | inactive | 2.75 µM (active) | 21.9 µM (active) |  | 15.5 µM (active) | 2.68 µM (active) | inactive |  | 0.131 | inactive | inactive
11 | COc1ccc(C2C(=O)c3ccccc3C2=O)cc1 | inactive | inactive | inactive | inactive | inactive | inactive | 8.71 µM (active) |  | inactive | inactive |  |  | 8.42 | inactive | 
12 | CCO[Si](C)(CCCOCC1CO1)OCC (stereo not drawn) | inactive | inactive | inactive | inactive | inactive | inactive | inactive |  |  | inactive |  |  |  |  | 
13 | O=C(O)CN1C(=O)c2cccc3cccc(c23)C1=O | inactive |  | inactive | inactive |  |  |  |  |  | inactive |  | inactive | -2.76 |  | 
14 | CCCc1nc2c(C)cc(-c3nc4ccccc4n3C)cc2n1Cc1ccc(-c2ccccc2C(=O)O)cc1 | inactive |  | inactive |  |  | inactive |  | 7.76 µM (active) | inactive | inactive |  | inactive | -2.19 |  | 
15 | COc1cc(NC(C)CCCN)c2ncccc2c1 (stereo not drawn) | inactive | inactive | inactive | inactive | inactive |  |  |  |  | inactive |  |  | -6.86 |  | inactive
16 | CCCCCCCCCCCC(=O)OCC(O)CO (stereo not drawn) | inactive |  | inactive | inactive | inactive |  | 79.6 µM (active) | 39.9 µM (active) |  | inactive |  | inactive | -6.09 | inactive | inactive
17 | CCCCCc1ccco1 | inactive |  | inactive | inactive |  |  | 32.8 µM (active) | 26 µM (active) | 36.8 µM (active) | inactive | 23.2 µM (active) | inactive |  |  | 
